nsP2pro inh: inhibitors of chikungunya virus nsP2 protease | Q8JUX6 | FRET peptide cleavage, nsP2pro, fluorescence 1 h | Potency, µM (top dose mostly 24.9 µM), inactives show at the highest dose activity change, negative = inhibition, most hits filed as inhibitors | 31,000 compounds, 1.1% hits; note: nearly all actives have a fitted effect of over 60% in size
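Purified recombinant nsP2pro (150 nM final) in 10 mM Tris-HCl pH 8.0 with 0.01% Tween 20 was preincubated 15 min at room temperature with compound (7 concentrations, up to 25 uM). FRET peptide 2 substrate (2.5 uM final) was then added; fluorescence was read after 1 h.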
CHIKV nsP2 cell: cell-based CHIKV nsP2 protease inhibition, secondary | shares compounds with nsP2pro inh | cell-based CHIKV nsP2 protease reporter assay | Potency, µM (doses to about 51.1 µM), inactives show at the top dose activity change, negative = inhibition, usual class: inhibitors | 450 compounds, 10% hits | AID 1964100; note: nearly all actives have a fitted effect of over 70% in size
NSP2 full ctr: selectivity test for CHIKV nsP2 protease inhibitors: full-length NSP2. AID 1964101. 410 compounds, 39% hits. Full-length CHIKV NSP2 protease enzymatic counterscreen. shares compounds with nsP2pro inh. Potency, µM (highest dose often 50.7 µM), for the others: at the top dose activity change, negative = inhibition, most hits filed as inhibitors; note: nearly all actives have a fitted effect of over 65% in size
Furin counter: selectivity counter-screen for CHIKV nsP2 protease inhibitors: human furin; 410 compounds, 6% hits; Potency, µM (top dose mostly 50.6 µM), inactives show top-dose activity change, negative = inhibition, actives largely listed as inhibitors; Recombinant human furin enzymatic counterscreen, fluorogenic substrate; shares compounds with nsP2pro inh; AID 1964102
nsP2 NS23 pep: selectivity test for CHIKV nsP2 protease inhibitors: endogenous NS2/3 peptide. shares compounds with nsP2pro inh. AID 1964103. 410 compounds, 34% hits. Potency, µM (titrated, usually from 51 µM), for the others: at the top dose activity change, negative = inhibition, usual class: inhibitors. Purified CHIKV nsP2 protease, endogenous NS2/3 peptide cleavage; note: nearly all actives have a fitted effect of over 55% in size
Papain counter: selectivity counter-screen for CHIKV nsP2 protease inhibitors: papain | Potency, µM (top dose mostly 51 µM), without a hit: at the highest dose activity change, negative = inhibition, actives largely listed as inhibitors | shares compounds with nsP2pro inh | 410 compounds, 5% hits | purified papain protease activity, enzymatic inhibition
Target sequence (P00784 whole entry, looked up): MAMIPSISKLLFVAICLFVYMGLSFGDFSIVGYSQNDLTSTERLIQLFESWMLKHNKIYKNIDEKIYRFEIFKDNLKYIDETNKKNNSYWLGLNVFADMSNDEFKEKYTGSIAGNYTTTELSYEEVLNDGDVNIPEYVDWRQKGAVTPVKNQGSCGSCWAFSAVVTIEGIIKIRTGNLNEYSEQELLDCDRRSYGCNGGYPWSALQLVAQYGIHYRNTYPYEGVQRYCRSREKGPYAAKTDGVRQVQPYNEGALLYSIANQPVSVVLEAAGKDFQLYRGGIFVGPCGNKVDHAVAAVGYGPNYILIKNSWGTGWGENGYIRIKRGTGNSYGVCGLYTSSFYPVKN
nsP2pro confirm: CHIKV nsP2 protease inhibition, confirmatory qHTS; shares compounds with nsP2pro inh; AID 1964105; Potency, µM (series often up to 25.5 µM), for the others: at the highest dose activity change, negative = inhibition, hits mostly inhibitors; CHIKV nsP2 protease enzymatic activity, qHTS; 410 compounds, 43% hits; note: nearly all actives have a fitted effect of over 75% in size
HCV NS3 4A cs: selectivity counter-screen for CHIKV nsP2 protease inhibitors: HCV NS3/4A; AID 1964106; HCV NS3/4A protease biochemical counterscreen; Potency, µM (doses to about 50.9 µM), usual class: inhibitors; 410 compounds, 20% hits; shares compounds with nsP2pro inh; note: nearly all actives have a fitted effect of over 55% in size
An asterisk follows results filed as active; i = inactive; u = inconclusive; [ ] = another dose, or the depositor's remark. Shown is part of a subset that was picked to be rich in hits. Calls come from the whole dose curve. % is set by controls: 0 for no effect and ±100 for the full control effect; potency is the fitted concentration of half-maximal effect.

SMILES	nsP2pro inh	others
CC(=O)c1cc2cccc(OCC(O)CNC(C)C)c2o1 (stereo not given)	-4.2%
CC(=O)Nn1c(C)nc2sc3c(c2c1=O)CCNC3	-8.6%
COc1ccc(-c2ccc(NC(=O)c3cccs3)cn2)cc1	u	CHIKV nsP2 cell=0.2%;NSP2 full ctr=u;Furin counter=-4.1%;nsP2 NS23 pep=-14.6%;Papain counter=-3.8%;nsP2pro confirm=-6.5%;HCV NS3 4A cs=u
CC(C)(C)c1ccnc(N[C@H]2CO[C@H]3[C@@H]2OC[C@@H]3NC(=O)c2ccco2)n1	-8.2%[39.2 µM]
O=C1COc2ccc(-c3cccc(O)c3)nc2CN1Cc1ccc(C(F)(F)F)cc1	i
CCc1nc2c(cnn2-c2ccc(C)cc2)c(=O)n1Cc1ccccc1	-19.0%
COC(=O)c1cccc(-n2c(CCC(=O)O)ccc2-c2cccs2)c1	8.91µM*	CHIKV nsP2 cell=2.1%
COc1ccc(C(=O)N2CCC(C(=O)Nc3ccc(Cl)cc3)CC2)cc1	-16.0%
O=[N+]([O-])c1ccc(O/N=[N+](\[O-])N2CCN(c3ncccn3)CC2)c([N+](=O)[O-])c1	-25.4%
CC[N+]1(C/C2=C/CCCCCC2)CCC(NC(=O)C2c3cc(Cl)ccc3Oc3ccc(Cl)cc32)CC1 (stereo not given)	24.9%
O=C(O)C(=O)Nc1cccc(-c2nn[nH]n2)c1	u	CHIKV nsP2 cell=0.1%;NSP2 full ctr=u;Furin counter=-7.0%;nsP2 NS23 pep=u;Papain counter=-6.0%;nsP2pro confirm=10µM*;HCV NS3 4A cs=u
O=C(c1ccc(F)cc1)n1nc(-c2ccc(Cl)cc2)nc1NCc1ccco1	-22.7%
CCCC(=O)OC[C@@H](OC(=O)CCC)[C@@H](OC(=O)CCC)[C@H](Cn1c2nc(=O)[nH]c(=O)c-2nc2cc(C)c(C)cc21)OC(=O)CCC	0.7µM*	CHIKV nsP2 cell=24.7%;NSP2 full ctr=17.5%;Furin counter=-11.8%;nsP2 NS23 pep=2.0%;Papain counter=u;nsP2pro confirm=-4.0%;HCV NS3 4A cs=i
Cc1ccc(-n2nccn2)c(C(=O)N2CCN(c3nc4cc(Cl)ccc4o3)CC[C@H]2C)c1	4.5%
COCCNC(=O)c1ccc2oc(-c3ccncc3Cl)nc2c1	i
O=C(Nc1ccc(-c2nc3ccccc3[nH]2)cc1)c1ccc2ncccc2c1	-0.4%
COc1cccc(N2C(=O)NC(=NC3CCCCC3)C23CCCN(CC2CCCCC2)C3)c1 (stereo not given)	-18.3%
O=C(/C=C/c1cccnc1)NCCCCC1CCN(C(=O)c2ccccc2)CC1	u	CHIKV nsP2 cell=-27.6%;NSP2 full ctr=17.6%;Furin counter=12.3%;nsP2 NS23 pep=i;Papain counter=-8.4%;nsP2pro confirm=22.5%;HCV NS3 4A cs=i
CC(=O)c1ccc(NC(=O)OC[C@H]2C[C@@H]3CCN2C[C@@H]3c2cc(C3CCCC3)nc(-c3ccncc3)n2)cc1	i
O=C(Nc1cccc(Cl)c1)c1cc(-c2ccc[nH]2)n[nH]1	11.3%
Cc1ccc(S(=O)(=O)c2ncccc2[N+](=O)[O-])cc1	u	CHIKV nsP2 cell=3.66µM*;NSP2 full ctr=u;Furin counter=-6.0%;nsP2 NS23 pep=9.19µM*;Papain counter=-5.5%;nsP2pro confirm=7.98µM*;HCV NS3 4A cs=i
Cc1ccc(-c2cc(C(=O)NCc3ccccc3)c3ccccc3n2)cc1C	i
CC(C)C(=O)OC[C@H]1O[C@@H](n2ccc(NO)nc2=O)[C@H](O)[C@@H]1O	-8.0%
CN1CCN(c2ncc3c(n2)CCN(Cc2ccc(Br)s2)C3)CC1	u	CHIKV nsP2 cell=u;NSP2 full ctr=18.3µM*;Furin counter=-8.7%;nsP2 NS23 pep=u;Papain counter=5.1%;nsP2pro confirm=u;HCV NS3 4A cs=11.6µM*
Cc1cc(C)nc(NC(=S)N2CCN(c3ccc(N4CCCC4)nn3)CC2)c1	-4.9%
SMILES	nsP2pro inh	others
O=C(O)Cc1cc(I)c(Oc2ccc(O)c(I)c2)c(I)c1	21.7%
C[C@@H](N)C(=O)N1CCC2(CC1)CC(=O)N(Cc1cc(F)cc(F)c1)C2	1.6%
Cc1cc(C)n(CC(=O)N2CCC3(CC2)CC(CN2CCOCC2)N(C)C3)n1 (stereo not given)	-2.3%
O=C(NCCN1CCOCC1)c1cc2c(Oc3ccc(NC(=O)C4(C(=O)Nc5ccc(F)cc5)CC4)cc3)ccnc2[nH]1	23.7%
CCOC(=O)c1ccc(-n2cnc3cc(C(=O)N4CCCCC4)ccc32)cc1	i
O=C1Nc2ccccc2/C1=C\c1ccc(O)c(Cl)c1	i
O=C(Nc1ccc2c(c1)OCCO2)N1CCC(Cc2nc(-c3ccncc3)n[nH]2)C1 (stereo not given)	-9.2%
CC(=O)O[C@@]1(C)C[C@@H](O)[C@]2(O)C=CO[C@@H](O[C@@H]3O[C@H](CO)[C@@H](O)[C@H](O)[C@H]3O)[C@@H]21	-4.1%[10 µM]
CCc1nc(C(N)=O)c(Nc2ccc(N3CCC(N4CCN(C)CC4)CC3)c(OC)c2)nc1NC1CCOCC1	-10.2%
O=C(Cc1ccccc1)NCc1ccnc2[nH]ccc12	-1.3%[39.2 µM]
Cc1c(C(=O)Nc2ccc(N3CCC(N4CCOCC4)CC3)c(C#N)c2)cnn1-c1ccc(Cl)cc1	-28.1%
CCCCS(=O)(=O)c1oc(-c2cccs2)nc1S(=O)(=O)c1ccc(F)cc1	u	CHIKV nsP2 cell=3.66µM*;NSP2 full ctr=5.8µM*;Furin counter=2.9%;nsP2 NS23 pep=8.19µM*;Papain counter=-9.0%;nsP2pro confirm=5.04µM*;HCV NS3 4A cs=i
CC(C)CCC[C@@H](C)[C@H]1CC[C@H]2[C@@H]3CC[C@H]4C[C@@H](O)CC[C@]4(C)[C@@H]3CC[C@]12C	10.2%[10 µM]
Cc1cc(=O)oc2c3c(ccc12)OCN(Cc1ccc(Cl)cc1)C3	12.3%
O=C(Nc1ccc(N2CCC(N3CCCCC3)CC2)c(C(=O)O)c1)c1ccccc1	10.7µM*	CHIKV nsP2 cell=-4.7%;NSP2 full ctr=2.91µM*;Furin counter=u;nsP2 NS23 pep=9.19µM*;Papain counter=-3.0%;nsP2pro confirm=6.34µM*;HCV NS3 4A cs=1.83µM*
Cc1ccc(OCC(=O)N2CCN(CCc3ccncc3)CC2)cc1C	-15.9%
O=C(O)c1cc(O)c2c(c1)[O][Bi][O]2	-4.1%[0.199 µM]
O=C(Nc1ccc(S(=O)(=O)Nc2ncccn2)cc1)c1cccc(Cl)c1	-28.6%
CCCCN1C[C@H](O)[C@@H](O)[C@H](O)[C@H]1CO	2.8%
COc1cccc(NC(=S)N2CCN(c3ncc(C(F)(F)F)cc3Cl)CC2)n1	-29.0%
Nc1nc(C2CC(N)C2)cc(N2CCCN(Cc3cccs3)CC2)n1 (stereo not given)	-0.7%
CC(=O)O[C@@H]1C[C@H](O)[C@@]23CO[C@H](O)[C@]1(C)C2C[C@@H](O)[C@]1(C)C3C(=O)[C@H](OC(C)=O)[C@@]2(C)[C@H](c3ccoc3)C[C@H]3O[C@]321 (stereo not given in full)	-2.2%[10 µM]
CC(=O)O[C@@H]1CC2C(C)(C)C(=O)C=C[C@]2(C)C2CC[C@]3(C)C(=CC(=O)O[C@H]3c3ccoc3)[C@@]21C (stereo not given in full)	1.6%

Source: PubChem BioAssay
